Screens deposited in PubChem by National Center for Advancing Translational Sciences (NCATS).
CHX counter: affects cycloheximide protein synthesis inhibition readout, counter-screen. cell reporter, cycloheximide protein synthesis inhibition counterscreen. hit rate 12% among 300,000. max response, %; in the data active means max response mostly above about 13%, no sharp cut-off; inactive means mostly below about 14%; further: read at 38.3 µM for the half of the compounds with a filed dose; 0% is about no effect
NS1 inh: influenza NS1 inhibition | hit rate 0.4% among 270,000 | AID 2326 | Potency, µM (doses to about 46.1 µM), without a hit: at the top dose activity, positive = more growth; calls by dose curve; further: potency means the concentration at half of the fitted maximal effect; actives are rising curves; nearly all actives have a fitted effect of over 50% in size
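OD600 was taken as the measure of yeast growth restored by compound in an NS1-expressing S. cerevisiae strain. Cells had been washed out of glucose medium and diluted 1:100 into galactose -URA medium, pH 6.0.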
AmpC inh detg: inhibitors of E. coli AmpC beta-lactamase with detergent. P00811. AmpC hydrolysis of nitrocefin, absorbance 480 nm, 0.01% Triton. Potency, µM (doses to about 114 µM), for the others: at the top dose activity change, negative = inhibition, most hits filed as inhibitors. hit rate 0.041% among 370,000. AID 485294;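 further: potency means the concentration at half of the fitted maximal effect; 0% = no-compound wells and -100% = no-enzyme wells; nearly all actives have a fitted effect of over 25% in size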
Target sequence (P00811 whole entry, looked up): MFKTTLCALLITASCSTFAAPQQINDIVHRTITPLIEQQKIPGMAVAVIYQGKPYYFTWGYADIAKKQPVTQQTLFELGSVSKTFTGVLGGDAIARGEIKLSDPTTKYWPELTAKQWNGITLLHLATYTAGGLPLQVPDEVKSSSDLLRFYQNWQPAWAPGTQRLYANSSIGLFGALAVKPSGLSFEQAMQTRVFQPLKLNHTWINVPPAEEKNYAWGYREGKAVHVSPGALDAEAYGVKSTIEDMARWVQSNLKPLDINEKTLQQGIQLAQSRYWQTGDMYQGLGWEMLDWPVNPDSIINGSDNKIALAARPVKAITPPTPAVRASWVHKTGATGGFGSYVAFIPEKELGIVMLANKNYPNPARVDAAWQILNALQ
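20 mM phosphate pH 7.0 + 0.01% (detergent screen) or 0.0001% Triton X-100; 5.3 nM AmpC reagent; cpd preinc 15 min RT; nitrocefin (800 uM stock) to start; A480 q20 s × 4 min; Activity was normalised to no-enzyme and no-compound control wells.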
AmpC no deterg: AmpC beta-lactamase inhibition without detergent | hit rate 0.52% among 330,000 | AmpC nitrocefin hydrolysis, absorbance 480 nm, 0.0001% Triton | P00811 | AID 485341 | Potency, µM (titrated, usually from 57.1 µM), inactives show top-dose activity change, negative = inhibition, most hits filed as inhibitors;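 further: potency means the concentration at half of the fitted maximal effect; plate controls were no compound for no effect and no enzyme for full effect; nearly all actives have a fitted effect of over 20% in size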
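20 mM phosphate pH 7.0 + 0.01% (detergent screen) or 0.0001% Triton X-100; 5.3 nM AmpC reagent; cpd preinc 15 min RT; nitrocefin (800 uM stock) to start; A480 q20 s × 4 min; Activity was normalised to no-enzyme and no-compound control wells.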
Shiga inhibitor: inhibitors of Shiga toxin in Vero cells; Vero cells, Shiga toxin protein synthesis inhibition reporter; inhibition, % at 38.7 µM; hit rate 9.2% among 290,000; AID 2315; in the data active means inhibition mostly above about 28%, no sharp cut-off; inactive means mostly below about 43%; further: 0% is about no effect
The depositor's hits bear a star; ! = not confirmed by another sample; [ ] = another dose, or the depositor's remark. Shown is part of a subset that was picked to be rich in hits. Unless noted, the call rests on the fitted dose curve; in most records, active means well fitted curve in the direction sought with a large enough effect; inconclusive means small, poorly fitted or top-dose-only effect, or another doubt; inactive means no such curve, though single readings can be large; an effect the other way counts as inactive or inconclusive.

`COc1ccc(NC(=S)NNC(=O)c2cccs2)cc1` gave CHX counter 27*, NS1 inh 11%, AmpC inh detg inconclusive, AmpC no deterg -4% and Shiga inhibitor 46*.
CC1=C(C)CC(C(=O)NNC(=O)c2cccc(Cl)c2)C(C(=O)O)C1 (stereo unspecified) was read as CHX counter 37*, NS1 inh -1%, AmpC inh detg -12%, AmpC no deterg -25% and Shiga inhibitor 50*.
For CCOC(=O)c1c(NC(=O)C(C)OC(=O)c2ccc(NC(=O)CC#N)cc2)sc2c1CCCC2 (stereo unspecified) the results were AmpC inh detg -13% and AmpC no deterg 28µM*.
For CCN(CC(=O)Nc1ccc2c(c1)OCCO2)C(=O)/C=C/c1ccc(F)cc1 the results were CHX counter 29, AmpC inh detg -6%, AmpC no deterg -12% and Shiga inhibitor 34.
`CS(=O)(=O)N(CC(=O)NCCSCc1ccccc1)c1cc(C(F)(F)F)ccc1Cl` gave AmpC inh detg 4%.
`O=C(COC(=O)c1ccc2ncsc2c1)Nc1cc(Cl)ccc1F` gave AmpC inh detg inconclusive and AmpC no deterg -34%.
Nn1c(SCc2cn3cc(Cl)ccc3n2)nnc1-c1ccncc1 was read as CHX counter 2, NS1 inh -1%, AmpC inh detg 5%, AmpC no deterg -18% and Shiga inhibitor -2.
`Cn1c(=N)n(CC(=O)C(C)(C)C)c2ccccc21` gave CHX counter 27*, NS1 inh -8%, AmpC inh detg 0%, AmpC no deterg 9% and Shiga inhibitor 148*.
For c1csc(CNc2ccc3c(c2)OCCO3)c1 the results were CHX counter 111*, NS1 inh 7%, AmpC inh detg -4%, AmpC no deterg -22% and Shiga inhibitor 93*.
Screening CCOC(=O)c1ccc(NC(=O)CN2C(=O)CSC(C)C2=O)cc1 (stereo unspecified) returned CHX counter 13*, NS1 inh -5%, AmpC inh detg 0%, AmpC no deterg -17% and Shiga inhibitor 17.
For CC(=O)N(C)c1ccc(NC(=O)c2ccccc2C(=O)O)cc1 the results were CHX counter 4, NS1 inh 0%, AmpC inh detg 5%, AmpC no deterg -11% and Shiga inhibitor 8.
Screening COc1cccc(C(=O)Nc2nc3c(c(=O)[nH]2)CCCC3)c1 returned CHX counter 20*, NS1 inh -15%, AmpC inh detg 1%, AmpC no deterg -19% and Shiga inhibitor 18.
Screening O=C(Nc1ccc(NC(=O)C2CC2)cc1)c1cccs1 returned CHX counter 43*, NS1 inh -3%, AmpC inh detg inconclusive, AmpC no deterg -8% and Shiga inhibitor 67*.
COc1ccc(CCNC(=O)c2ccccc2NS(=O)(=O)c2c(F)cccc2F)cc1 was read as CHX counter -4, NS1 inh 4%, AmpC inh detg -2%, AmpC no deterg inconclusive and Shiga inhibitor -5.
`Cc1cc(CNC(=O)C2CCC(=O)N(Cc3ccccc3F)C2)on1` (stereo unspecified) gave CHX counter 7, NS1 inh 12%, AmpC inh detg inconclusive, AmpC no deterg -8% and Shiga inhibitor 24.
c1ccc2nc3c(nc2c1)OCC1CCCCN31 (stereo unspecified) was read as CHX counter 54*, NS1 inh 2%, AmpC inh detg -2%, AmpC no deterg -6% and Shiga inhibitor 108*.
For COc1cccc(OCc2nc(-c3ccc(Br)o3)no2)c1 the results were CHX counter 28*, AmpC inh detg 3%, AmpC no deterg -21% and Shiga inhibitor 48.
`CCOC(=O)c1c(-c2ccc(C)o2)csc1NC(=O)CSc1nnnn1-c1ccccc1` gave CHX counter 6, NS1 inh inconclusive, AmpC inh detg -12%, AmpC no deterg 11µM* and Shiga inhibitor 14.
NNC(=S)NC1CCCCC1 was read as CHX counter 13*, NS1 inh -1%, AmpC inh detg -6%, AmpC no deterg -15%[2.29 µM] and Shiga inhibitor 43*.
For CC(=O)c1ccc(N2CCN(c3ncnc4c3c(-c3ccccc3)cn4-c3cccc(C)c3)CC2)cc1 the results were AmpC inh detg -5%.
For O=c1c(Cl)c(N/N=C/c2ccc(Br)cc2)cnn1-c1ccccc1 the results were CHX counter -2, NS1 inh inconclusive, AmpC inh detg -3%, AmpC no deterg 39% and Shiga inhibitor -8.
Screening COCCN(C(=O)C1CC1)c1nnc(-c2ccc(C)cc2)s1 returned CHX counter 6, NS1 inh -11%, AmpC inh detg 1%, AmpC no deterg 71% and Shiga inhibitor 36.
For Cc1nc2ccc(NC(=O)CCC3CCCC3)cc2s1 the results were CHX counter 45*, NS1 inh -19%, AmpC inh detg -7%, AmpC no deterg 15% and Shiga inhibitor 97*.
COc1cccc(NC(=O)N2CCOCC2)c1 was read as CHX counter -5, NS1 inh -4%, AmpC inh detg -12%, AmpC no deterg -13% and Shiga inhibitor -3.
`CCCCOc1ccc(-c2nnn(C(C)C(=O)OCC)n2)cc1` (stereo unspecified) gave CHX counter 8, NS1 inh -15%, AmpC inh detg -6%, AmpC no deterg 14% and Shiga inhibitor 33.
`COc1ccc(/C=C2\CCC(C3CCCC3)C2=O)c(OC)c1` (stereo unspecified) gave CHX counter 10, NS1 inh -3%, AmpC inh detg -13%, AmpC no deterg -12% and Shiga inhibitor 21.
CSCC[C@H](NC(=O)[C@H](CC(C)C)NC(=O)[C@H](CO)NC(=O)[C@H](CCC(=O)O)NC(=O)[C@H](CC(C)C)NC(=O)[C@H](Cc1ccc(O)cc1)NC(=O)[C@H](CCCCN)NC(=O)[C@H](CCCCN)NC(=O)[C@H](C)NC(=O)[C@H](CO)NC(=O)[C@H](CC(C)C)NC(=O)[C@H](CCC(N)=O)NC(=O)CNC(=O)[C@H](CC(C)C)NC(=O)[C@H](CC(C)C)NC(=O)[C@H](CCCCN)NC(=O)[C@H](CO)NC(=O)[C@H](Cc1ccccc1)NC(=O)[C@H](CC(=O)O)NC(=O)[C@H](CO)NC(=O)[C@@H](NC(=O)[C@H](Cc1ccccc1)NC(=O)[C@@H](NC(=O)CNC(=O)[C@H](CC(=O)O)NC(=O)[C@H](C)NC(=O)[C@@H](N)Cc1cnc[nH]1)C(C)C)[C@@H](C)O)C(N)=O was read as CHX counter -8 and Shiga inhibitor -5.
`O=C(CCc1nnc(COc2ccccc2)o1)NCc1ccccc1C(F)(F)F` gave CHX counter 17*, NS1 inh 0%, AmpC inh detg 1%, AmpC no deterg 28% and Shiga inhibitor 48.
Screening O=c1c2c(nc3cc(-c4cccc(F)c4)[nH]n13)CCC2 returned CHX counter 51*, AmpC inh detg -13%, AmpC no deterg -28% and Shiga inhibitor 95*.
For O=C(Nc1ccc(N2CCN(Cc3ccccc3)CC2)cc1)c1ccccc1[N+](=O)[O-] the results were CHX counter -3, NS1 inh 7%, AmpC inh detg -3%, AmpC no deterg -4% and Shiga inhibitor -4.
Screening O=C(Nc1ccccc1)Nc1ccc(Oc2cccnc2)nc1 returned CHX counter 42*, NS1 inh 2%, AmpC inh detg inconclusive, AmpC no deterg -22% and Shiga inhibitor 39*.
Cc1ccc(C)n1-c1ccccc1N was read as CHX counter 24*, NS1 inh 6%, AmpC inh detg inconclusive, AmpC no deterg -17% and Shiga inhibitor 12.
`CCCCOC(=O)/C(=C/C=C/c1ccccc1)NC(=O)c1ccccc1` gave CHX counter 49*, AmpC inh detg -5%, AmpC no deterg -38% and Shiga inhibitor 41.
For COc1cc(NC(=O)Cc2noc3ccccc23)cc(OC)c1OC the results were AmpC inh detg 5%.
O=C1c2ccccc2C(=O)N1C[C@]1(C(=O)O)NCCS1(=O)=O was read as NS1 inh 2%.
